# Hit rate of the full screen: of about 360,000 compounds, about 2,800 (0.78%) were called active. The sample holds actives, similar compounds and a random draw of the others, so the mix is not that of the screen. Rule as the data show it: active = inhibition above about 26%; inactive = the rest.
# Tested on: Nicotinate-nucleotide adenylyltransferase NadD (Staphylococcus aureus N315)
# Experiment: S. aureus NadD enzyme activity blockers – biochemical, colorimetric, uHTS, primary screen (AID 602399)
# Conditions: purified NadD enzyme, colorimetric absorbance read-out; at 20 µM; active compounds read high
row,SMILES,inhibition
1,CCCCn1c(=O)c(C(=O)Nc2ccccc2Cl)c(O)c2ccccc21,-7.15% (inactive)
2,COc1cccc(-c2nc3ccc(N4CCN(C)CC4)cc3[nH]2)c1,-5.51% (inactive)
3,COC(=O)CN1C(=O)C2(C(C(=O)OC)=C(N)Oc3ccccc32)C2=C1CC(C)(C)CC2=O (stereo not given),-11.2% (inactive)
4,Cc1cccc(NC(=O)N2CC3CC(C2)c2cccc(=O)n2C3)c1 (stereo not given),-1.21% (inactive)
5,CCOC(=O)c1c(C)c(C(=O)N2CCC3(CC2)OCCO3)c(C)n1CC,-2.05% (inactive)
6,COCc1cc(OC(=O)N(C)C)nc(-c2ccc(C)c(Cl)c2)n1,-4.84% (inactive)
7,CCCCCn1c(=O)c(C(=O)Nc2c(C)n(C)n(-c3ccccc3)c2=O)c(O)c2ccccc21,29.9% (active)
8,CCN1C(=O)NC(=O)C2(CCCC2)C1=O,1.24% (inactive)
9,Clc1ccc2nc3c(c(-c4ccccc4)c2c1)CNCC3,-4.51% (inactive)
10,CC1(C)C(c2ccccc2)=NC(c2cccnc2)=[N+]1[O-],-1.36% (inactive)
11,COC1=C[C@@H]2[C@@H]3Cc4ccc(OC)c(O)c4[C@]2(CCN3C)CC1=O,3.24% (inactive)
12,O=C1NC(=O)N(Cc2ccco2)C(=O)/C1=C\c1ccc(-c2ccc(F)cc2)o1,38.2% (active)
13,COC(=O)C1=C(c2cc3ccccc3o2)C[C@@H]2CC[C@H]1N2C(=O)NC1CCCCC1,0.201% (inactive)
14,Cc1cccc(N2C(=O)NC(=O)/C(=C\c3cnn(-c4ccccc4)c3)C2=O)c1,31.6% (active)
15,O=C(Cn1c(=O)n(CC2CS2)c2ccccc21)N1CCCCC1 (stereo not given),-1.82% (inactive)
16,CCCCCn1c(=O)c(C(=O)NCc2ccccc2)c(O)c2ccccc21,1.88% (inactive)
17,COC1C(O)C(C)OC(OC2CCC3(C=O)C(CCC4C3CCC3(C)C(C5=CC(=O)OC5)CCC43O)C2)C1O (stereo not given),-4.34% (inactive)
18,CC1=CC(=Cc2sc3ccccc3[n+]2C)C=C(C)O1,1.49% (inactive)
19,O=c1[nH]c(CN2CC=C(c3ccccc3)CC2)nc2scc(-c3cccs3)c12,29.6% (active)
20,c1cc2c(cc1C1OCC3C(c4ccc5c(c4)OCO5)OCC13)OCO2 (stereo not given),1.25% (inactive)

# From PubChem BioAssay AID602399 (Sanford-Burnham Center for Chemical Genomics, 2012)
